Source: PubChem BioAssay (Tox21)
Where “and” joins values, the source holds several entries; their conditions need not be identical. Equal entries are not always repeated. Results filed as inconclusive are left out. Some compounds were tested as several samples or in several runs, with calls that do not always agree. Calls of active or inactive are those of the source. Calls follow the shape of the dose curve; as a rule, active = well fitted curve in the direction sought with a large enough effect in the repeat runs; inconclusive = weak or mixed curves; inactive = no such curve, though single readings can be large; an effect the other way counts as inactive or inconclusive.

Legend:
[1] = A CellTox Green Cytotoxicity Assay to monitor cytotoxicity in HEK293 cells - 40 hour (AID 1224871); also: nearly all actives have a fitted effect of over 45% in size; also: potency is read from the fitted curve at half-maximal effect
In short: (§1)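 Dead-cell fluorescence measured kinetically: asymmetric cyanine dye, HEK293, 600 cells/well, 5 h settle, 23 nL cpd/DMSO, 37 C, reads 0–40 h every 8 h.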

[2] = qHTS RealTime-Glo MT Cell Viability Assay in HEK293 cells - 16 hour (AID 1224872); also: nearly all actives have a fitted effect of over 50% in size; also: potency is read from the fitted curve at half-maximal effect; as to activity change, negative = cytotoxicity: top concentration of the series differs between compounds
In short: (§2)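 Quantitative high-throughput screen of the Tox21 10K library in HEK293: cells and RealTime-Glo reagents plated together, compound added at 5 h, luminescence monitored through 40 h at 37 C.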

[3] = qHTS RealTime-Glo MT Cell Viability Assay in HepG2 cells - 8 hour (AID 1224873); also: nearly all actives have a fitted effect of over 55% in size; also: potency is read from the fitted curve at half-maximal effect
In short: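 HepG2 cells (600/well) mixed with RealTime-Glo MT reagent, settled 5 h at 37 C/5% CO2 before compound addition. Nonlytic NanoLuc luminescence from viable-cell prosubstrate reduction read repeatedly during 40 h treatment at 37 C.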

[4] = qHTS RealTime-Glo MT Cell Viability Assay in HEK293 cells - 40 hour (AID 1224874); details: RealTime-Glo luminescence; max response: stronger effect = lower value; also: nearly all actives have a fitted effect of over 50% in size; also: potency is read from the fitted curve at half-maximal effect
In short: (§3)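 600 HEK293 cells per well, dispensed already mixed with RealTime-Glo MT reagents. Compound dosing came 5 h later. The same wells were read for luminescence at 0, 8, 16, 24, 32 and 40 h of exposure at 37 C.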

[5] = A CellTox Green Cytotoxicity Assay to monitor cytotoxicity in HEK293 cells - 24 hour (AID 1224875); also: series mostly up to about 77 µM; nearly all actives have a fitted effect of over 45% in size
In short: as §1

[6] = A CellTox Green Cytotoxicity Assay to monitor cytotoxicity in HepG2 cells - 16 hour (AID 1224876); also: nearly all actives have a fitted effect of over 45% in size; also: potency is read from the fitted curve at half-maximal effect
In short: (§4)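 First, HepG2 cells (600/well) mixed with reagent were plated; second, after 5 h at 37 C they received compounds via pintool; third, fluorescence was measured at 0 h through 40 h at 8 h intervals.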

[7] = qHTS RealTime-Glo MT Cell Viability Assay in HepG2 cells - 32 hour (AID 1224877); also: nearly all actives have a fitted effect of over 55% in size; also: potency is read from the fitted curve at half-maximal effect
In short: (§5)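 Compound treatment began 5 h after plating HepG2 cells (600/well) with NanoLuc luciferase and prosubstrate. Plates stayed at 37 C for 40 h; luminescence was captured at six time points, 0 h through 40 h.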

[8] = A CellTox Green Cytotoxicity Assay to monitor cytotoxicity in HepG2 cells - 24 hour (AID 1224878); also: nearly all actives have a fitted effect of over 45% in size; also: potency is read from the fitted curve at half-maximal effect
In short: as §4

[9] = A CellTox Green Cytotoxicity Assay to monitor cytotoxicity in HepG2 cells - 40 hour (AID 1224879); also: nearly all actives have a fitted effect of over 40% in size; also: potency is read from the fitted curve at half-maximal effect
In short: as §4

[10] = qHTS RealTime-Glo MT Cell Viability Assay in HEK293 cells - 0 hour (AID 1224880)
In short: as §3

[11] = A CellTox Green Cytotoxicity Assay to monitor cytotoxicity in HEK293 cells - 32 hour (AID 1224881); also: nearly all actives have a fitted effect of over 40% in size
In short: as §1

[12] = A CellTox Green Cytotoxicity Assay to monitor cytotoxicity in HepG2 cells - 0 hour (AID 1224882); also: nearly all actives have a fitted effect of over 35% in size
In short: as §4

[13] = A CellTox Green Cytotoxicity Assay to monitor cytotoxicity in HepG2 cells - 32 hour (AID 1224883); also: nearly all actives have a fitted effect of over 50% in size; also: potency is read from the fitted curve at half-maximal effect
In short: as §4

[14] = A CellTox Green Cytotoxicity Assay to monitor cytotoxicity in HEK293 cells - 8 hour (AID 1224884); also: nearly all actives have a fitted effect of over 35% in size
In short: as §1

[15] = qHTS RealTime-Glo MT Cell Viability Assay in HepG2 cells - 16 hour (AID 1224885); also: nearly all actives have a fitted effect of over 50% in size; also: potency is read from the fitted curve at half-maximal effect
In short: as §5

[16] = qHTS RealTime-Glo MT Cell Viability Assay in HEK293 cells - 24 hour (AID 1224886); also: nearly all actives have a fitted effect of over 50% in size; also: potency is read from the fitted curve at half-maximal effect; as to activity change, negative = cytotoxicity: top concentration of the series differs between compounds
In short: as §2

[17] = qHTS RealTime-Glo MT Cell Viability Assay in HEK293 cells - 8 hour (AID 1224887); also: nearly all actives have a fitted effect of over 50% in size; also: potency is read from the fitted curve at half-maximal effect; as to activity change, negative = cytotoxicity: top concentration of the series differs between compounds
In short: as §3

[18] = A CellTox Green Cytotoxicity Assay to monitor cytotoxicity in HEK293 cells - 16 hour (AID 1224888); also: nearly all actives have a fitted effect of over 35% in size
In short: as §1

[19] = qHTS RealTime-Glo MT Cell Viability Assay in HepG2 cells - 0 hour (AID 1224889); also: nearly all actives have a fitted effect of over 50% in size
In short: as §5

[20] = A CellTox Green Cytotoxicity Assay to monitor cytotoxicity in HepG2 cells - 8 hour (AID 1224890); also: nearly all actives have a fitted effect of over 45% in size; also: potency is read from the fitted curve at half-maximal effect
In short: as §4
% is scaled to controls: 0 for no effect and ±100 for the full control effect.

NNCCc1ccccc1
inactive: Potency [1] | Potency [2] | Potency [3] | max response [4] -29.6% and 3.04% | Potency [5] | Potency [6] | Potency [7] | Potency [8] | Potency [9] | Potency [10] | Potency [11] | Potency [12] | Potency [13] | Potency [14] | Potency [15] | Potency [16] | Potency [17] | Potency [18] | Potency [19] | Potency [20]

C=C(C)C(=O)O
inactive: Potency [1] | Potency [2] | Potency [3] | max response [4] -0.401% and 9.57% | Potency [5] | Potency [6] | Potency [7] | Potency [8] | Potency [9] | Potency [10] | Potency [11] | Potency [12] | Potency [13] | Potency [14] | Potency [15] | Potency [16] | Potency [17] | Potency [18] | Potency [19] | Potency [20]

CCOC(=O)C(C)C(C)=O (stereo not given)
inactive: Potency [1] | Potency [2] | Potency [3] | max response [4] -0.314% | Potency [5] | Potency [6] | Potency [7] | Potency [8] | Potency [9] | Potency [10] | Potency [11] | Potency [12] | Potency [13] | Potency [14] | Potency [16] | Potency [17] | Potency [18] | Potency [19] | Potency [20]

O=C(Cl)c1cccc(C(=O)Cl)c1
inactive: Potency [1] | Potency [2] | Potency [3] | max response [4] 7.93% and 0.091% | Potency [5] | Potency [6] | Potency [7] | Potency [8] | Potency [9] | Potency [10] | Potency [11] | Potency [12] | Potency [13] | Potency [14] | Potency [15] | Potency [16] | Potency [17] | Potency [18] | Potency [19] | Potency [20]

c1ccc2c(c1)-c1cccc3c1c-2cc1ccccc13
1.91 µM (active) and inactive: Potency [9]
inactive: Potency [1] | Potency [2] | Potency [3] | max response [4] 1.04% | Potency [5] | Potency [6] | Potency [7] | Potency [8] | Potency [10] | Potency [11] | Potency [12] | Potency [13] | Potency [14] | Potency [15] | Potency [16] | Potency [17] | Potency [18] | Potency [19] | Potency [20]

NC(Cc1ccc(Cl)cc1)C(=O)O (stereo not given)
inactive: cytotoxicity increase [1] -8.99% [at 0.29 µM] | activity change, negative = cytotoxicity [2] 9.16% [at 0.29 µM] | viability change, negative = cytotoxic [3] -7.98% [at 0.29 µM] | max response [4] 10.5% | activity change [5] -5.17% [at 0.29 µM, stronger effect = higher value] | cytotoxicity increase [6] -4.84% [at 0.29 µM] | activity change, negative = cytotoxic [7] 0.542% [at 0.29 µM] | cytotoxicity [8] -5.86% [at 0.29 µM] | cytotoxicity increase [9] -9.84% [at 0.29 µM] | activity change, negative = cytotoxicity [10] 12.3% [at 0.29 µM] | cytotoxicity increase [11] -6.93% [at 0.29 µM] | cytotoxicity [12] -3.58% [at 0.29 µM] | cytotoxicity increase [13] -4.66% [at 0.29 µM] | cytotoxicity increase [14] 5.18% [at 0.29 µM] | activity change, negative = cytotoxic [15] -3.04% [at 0.29 µM] | activity change, negative = cytotoxicity [16] 9.19% [at 0.29 µM] | activity change, negative = cytotoxicity [17] 10.3% [at 0.29 µM] | activity change [18] -4.15% [at 0.29 µM, stronger effect = higher value] | activity change, negative = cytotoxicity [19] -2.96% [at 0.29 µM] | cytotoxicity increase [20] -8.44% [at 0.29 µM]

CC(N)=O
inactive: Potency [1] | Potency [2] | Potency [3] | max response [4] 14.5% | Potency [5] | Potency [6] | Potency [7] | Potency [8] | Potency [9] | Potency [10] | Potency [11] | Potency [12] | Potency [13] | Potency [14] | Potency [15] | Potency [16] | Potency [17] | Potency [18] | Potency [19] | Potency [20]

Nc1ccc(O)cc1
50.9 µM (active) and inactive: Potency [3]
25.5 µM (active) and inactive: Potency [1]
40.4 µM (active) and inactive: Potency [2] | Potency [16] | Potency [17]
active: Potency [4] 32.1 µM
57.1 µM (active) and inactive: Potency [15]
inactive: max response [4] 18.9% | Potency [5] | Potency [6] | Potency [7] | Potency [8] | Potency [9] | Potency [10] | Potency [11] | Potency [12] | Potency [13] | Potency [14] | Potency [18] | Potency [20]

CC[C@@H](N)CO
inactive: Potency [1] | Potency [2] | Potency [3] | max response [4] -8.2% | Potency [5] | Potency [6] | Potency [7] | Potency [8] | Potency [9] | Potency [10] | Potency [11] | Potency [12] | Potency [13] | Potency [14] | Potency [15] | Potency [16] | Potency [17] | Potency [18] | Potency [19] | Potency [20]

OCCOCCN1CCN(C(c2ccccc2)c2ccc(Cl)cc2)CC1 (stereo not given)
38.4 µM (active) and inactive: Potency [6] | Potency [8]
48.3 µM (active) and inactive: Potency [7] | Potency [15]
active: Potency [4] 7.66 µM | Potency [9] 38.4 µM
9.64 µM (active) and inactive: Potency [2]
6.83 µM (active) and inactive: Potency [16]
inactive: Potency [3] | max response [4] -17.5% | Potency [5] | Potency [10] | Potency [11] | Potency [12] | Potency [14] | Potency [17] | Potency [18] | Potency [19]
43.1 µM (active) and inactive: Potency [20]
54.2 µM (active) and inactive: Potency [1]
24.2 µM (active) and inactive: Potency [13]
